Measurements published in the supplement of paper PMC12024529.

The molecules below were run on HEK293 WT BDD-FVIII-Gluc (assay: secreted FVIII-Gluc luciferase Z-score vs DMSO control; higher = more FVIII-Gluc secretion). Conditions: 5 µM.
Description: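 Natural plant-compound library (480 compounds, ST catalogue IDs) screened on HEK293 cells stably expressing WT BDD-FVIII-Gaussia luciferase fusion at 5 µM. Secreted Gluc activity in the medium is given as a Z-score relative to DMSO controls.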

Structure (SMILES) | secreted FVIII-Gluc luciferase Z-score
COc1ccc(-c2oc3ccc(C)cc3c(=O)c2O)cc1OC | -0.624
C[C@H](CCC(=O)O)[C@H]1CC[C@H]2[C@@H]3[C@H](O)C[C@@H]4C[C@H](O)CC[C@]4(C)[C@H]3C[C@H](O)[C@]12C | -0.337
CC1=CCC2(C)CCC(O)(C(C)C)C2C(OC(=O)c2ccc(O)cc2)C1 (centres undefined) | 0.752
CC(=O)OCC1OC(Oc2cc(OC(C)=O)c3c(=O)cc(-c4ccc(OC(C)=O)c(OC(C)=O)c4)oc3c2)C(OC(C)=O)C(OC(C)=O)C1OC(C)=O (centres undefined) | -0.756
Nc1nc2c(ncn2[C@@H]2O[C@H](COP(=O)(O)O)[C@@H](O)[C@H]2O)c(=O)[nH]1 | 0.0522
C/C(=C\CNc1ncnc2nc[nH]c12)CO | 0.549
COc1cc2ccc(=O)oc2c(O)c1OCC=C(C)C | -0.0513
O=c1cc(-c2ccccc2O)oc2ccc3ccccc3c12 | 0.197
COc1ccc(-c2oc3ccccc3c(=O)c2O)cc1 | -1.09
C=C1C(=O)O[C@@H]2C3OC3(C)CC/C=C(\C)CC[C@@H]12 (some centres undefined) | -0.0355
CO[C@@H]1[C@@H](OC2OC(C)C(OC3CC(C)(O)C(O)C(C)O3)C(N(C)C)C2O)[C@@H](CC=O)C[C@@H](C)[C@@H](OC2CCC(N(C)C)C(C)O2)/C=C/C=C/C[C@@H](C)OC(=O)C[C@H]1O (some centres undefined) | 0.36
O=C(O)C1[C@H]2C[C@H]3c4[nH]c5ccccc5c4CCN3C[C@@H]2CC[C@@H]1O (some centres undefined) | 0.257
Nc1ccn(C2CC(O)C(COP(=O)(O)O)O2)c(=O)n1 (centres undefined) | 0.357
CC1(C)[C@@H](O)CC[C@]2(C)[C@H]3C(=O)C=C4[C@@H]5C[C@@](C)(C(=O)O)CC[C@]5(C)CC[C@@]4(C)[C@]3(C)CC[C@@H]12 | 0.00884
OC[C@H]1O[C@@H](n2cnc3c(NCc4ccco4)ncnc32)[C@H](O)[C@@H]1O | -1.03
COc1cc2c(cc1OC)-c1c(OC)c(OC)cc3ccnc(c13)C2=O | -0.583
C[C@H]1[C@H](C)CC[C@]2(C(=O)O)CC[C@]3(C)C(=CC[C@@H]4[C@@]5(C)CC[C@H](O)C(C)(C)[C@@H]5CC[C@]43C)[C@H]12 | 0.136
COc1cc2cc(Oc3ccc4ccc(=O)oc4c3)c(=O)oc2cc1OC(C)=O | 0.744
CC(C)[C@@H](C)/C=C/[C@@H](C)[C@H]1CC[C@H]2C3=CC=C4C[C@@H](O)CC[C@]4(C)[C@H]3CC[C@]12C | 0.958
O=C(/C=C/c1ccc(O)cc1)c1c(O)cc(O)cc1O | 0.157

Structure (SMILES) | secreted FVIII-Gluc luciferase Z-score
CC1=CC(=O)C2CC1C2(C)C (centres undefined) | 0.115
COc1ccc2c(c1OC)C(Cc1ccccc1)N1CCc3cc4c(cc3C1=C2)OCO4 (centres undefined) | 0.115
C[C@H](CCC(=O)O)[C@H]1CC[C@H]2[C@@H]3[C@H](O)C[C@@H]4C[C@H](O)CC[C@]4(C)[C@H]3CC[C@]12C | 0.787
O=C(O)CNC(=O)c1ccccc1 | 1.07
O=c1c(O)c(-c2ccc(O)cc2)oc2ccc(O)cc12 | 0.433
NC[C@@H]1O[C@H](O[C@H]2[C@@H](O)[C@H](O[C@@H]3[C@@H](O)[C@H](N)C[C@H](N)[C@H]3O[C@H]3O[C@H](CN)[C@@H](O)[C@H](O)[C@H]3N)O[C@@H]2CO)[C@H](N)[C@@H](O)[C@@H]1O | 0.572
COc1c2ccoc2nc2c(OC)c(OCC(O)C(C)(C)O)ccc12 (centres undefined) | 0.695
COc1cc2c(C)c3c4c(cc(OC)c(OC)c4c2cc1OC)CCN3C | -1.2
O=C(O)C1(O)CC(O)C(O)C(O)C1 (centres undefined) | 0.456
Oc1ccc(/C=C/c2cc(O)cc(O)c2)cc1 | 0.294
CC1(C)CCC[C@@]2(C)C1CCC1(C)OC(=O)CC12 (some centres undefined) | 0.281
O=c1c(O)c(-c2cc(O)c(O)c(O)c2)oc2cc(O)cc(O)c12 | 0.93
O=C(O)CCCCC1CCSS1 (centres undefined) | -0.0345
COc1cc(=O)n(C)c2c(OCC(O)C(C)(C)O)cccc12 (centres undefined) | -1.05
O=C1OC(C(O)CO)C(O)=C1O (centres undefined) | 0.497
C=C1CCC(O)C/C1=C\C=C1/CCCC2(C)C1CCC2C(C)/C=C/C(C)C(C)C (centres undefined) | -0.228
COc1ccc(C2OCC3(COC(C)=O)C(C)C=C(C)C2C3C)cc1 (centres undefined) | -1.63
CCCCC/C=C\C/C=C\C/C=C\C/C=C\CCCC(=O)O | 0.604
C[C@H](C(=O)O)c1cccc(C(=O)c2ccccc2)c1 | 0.342
